# Source: PubChem BioAssay (EPA / NIEHS)
# Results filed as inconclusive are left out. The source made the active and inactive calls. Rule for the calls: active = hit-call score of the fitted dose curve at least 0.9, where 1 is the maximum; inconclusive = response in the unintended direction; inactive = score below 0.9.
# Legend:
# [1] = target: rat Mineralocorticoid Receptor (MR), Nr3c2 (gene 25672) (UniProt P22199); assay: NVS_NR_rMR: NovaScreen (NVS) Nuclear Receptor Binding Assay for rat Mineralocorticoid Receptor (MR) (AID 2283355)
# Sequence of rat Mineralocorticoid Receptor (MR), Nr3c2 (gene 25672) (P22199 whole entry, looked up): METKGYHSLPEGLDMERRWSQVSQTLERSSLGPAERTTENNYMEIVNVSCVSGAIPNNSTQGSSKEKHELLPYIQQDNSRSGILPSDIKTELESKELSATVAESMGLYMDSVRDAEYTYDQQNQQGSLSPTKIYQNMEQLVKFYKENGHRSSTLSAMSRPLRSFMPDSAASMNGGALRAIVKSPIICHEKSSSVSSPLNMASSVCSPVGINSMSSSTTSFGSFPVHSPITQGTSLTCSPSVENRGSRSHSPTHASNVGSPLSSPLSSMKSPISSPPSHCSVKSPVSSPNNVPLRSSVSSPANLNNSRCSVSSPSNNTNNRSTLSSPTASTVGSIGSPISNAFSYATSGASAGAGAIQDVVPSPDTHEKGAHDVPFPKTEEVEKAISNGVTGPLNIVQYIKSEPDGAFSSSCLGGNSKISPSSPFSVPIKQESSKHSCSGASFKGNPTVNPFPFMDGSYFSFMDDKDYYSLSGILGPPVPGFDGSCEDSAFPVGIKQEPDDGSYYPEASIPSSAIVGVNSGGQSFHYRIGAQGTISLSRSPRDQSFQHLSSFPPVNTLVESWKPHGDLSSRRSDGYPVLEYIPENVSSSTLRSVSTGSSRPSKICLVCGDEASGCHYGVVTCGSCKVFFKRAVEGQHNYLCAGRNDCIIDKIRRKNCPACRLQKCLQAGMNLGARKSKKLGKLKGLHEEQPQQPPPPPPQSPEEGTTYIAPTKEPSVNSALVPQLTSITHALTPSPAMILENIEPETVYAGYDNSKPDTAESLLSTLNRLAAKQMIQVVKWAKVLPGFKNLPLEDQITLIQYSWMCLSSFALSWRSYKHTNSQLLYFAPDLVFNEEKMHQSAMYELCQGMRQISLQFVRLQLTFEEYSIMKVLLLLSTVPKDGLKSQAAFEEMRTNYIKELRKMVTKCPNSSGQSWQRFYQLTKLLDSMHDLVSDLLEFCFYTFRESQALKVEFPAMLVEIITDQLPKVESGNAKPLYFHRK
# How it was run: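 Single-concentration duplicate screen (25 uM) of radioligand binding in adrenalectomized rat brain supernatant; scintillation detection 24 h after dosing. Positive and negative controls ran on each plate, and confirmed actives went to concentration-response.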
# [2] = target: PGR (gene 5241) (UniProt P06401); assay: NVS_NR_hPR: NovaScreen (NVS) Nuclear Receptor Binding Assay for human Progestron Receptor (PR) (AID 2283360);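 note: active means loss of bound radioligand signal versus DMSO baseline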
# Sequence of PGR (gene 5241) (P06401 whole entry, looked up): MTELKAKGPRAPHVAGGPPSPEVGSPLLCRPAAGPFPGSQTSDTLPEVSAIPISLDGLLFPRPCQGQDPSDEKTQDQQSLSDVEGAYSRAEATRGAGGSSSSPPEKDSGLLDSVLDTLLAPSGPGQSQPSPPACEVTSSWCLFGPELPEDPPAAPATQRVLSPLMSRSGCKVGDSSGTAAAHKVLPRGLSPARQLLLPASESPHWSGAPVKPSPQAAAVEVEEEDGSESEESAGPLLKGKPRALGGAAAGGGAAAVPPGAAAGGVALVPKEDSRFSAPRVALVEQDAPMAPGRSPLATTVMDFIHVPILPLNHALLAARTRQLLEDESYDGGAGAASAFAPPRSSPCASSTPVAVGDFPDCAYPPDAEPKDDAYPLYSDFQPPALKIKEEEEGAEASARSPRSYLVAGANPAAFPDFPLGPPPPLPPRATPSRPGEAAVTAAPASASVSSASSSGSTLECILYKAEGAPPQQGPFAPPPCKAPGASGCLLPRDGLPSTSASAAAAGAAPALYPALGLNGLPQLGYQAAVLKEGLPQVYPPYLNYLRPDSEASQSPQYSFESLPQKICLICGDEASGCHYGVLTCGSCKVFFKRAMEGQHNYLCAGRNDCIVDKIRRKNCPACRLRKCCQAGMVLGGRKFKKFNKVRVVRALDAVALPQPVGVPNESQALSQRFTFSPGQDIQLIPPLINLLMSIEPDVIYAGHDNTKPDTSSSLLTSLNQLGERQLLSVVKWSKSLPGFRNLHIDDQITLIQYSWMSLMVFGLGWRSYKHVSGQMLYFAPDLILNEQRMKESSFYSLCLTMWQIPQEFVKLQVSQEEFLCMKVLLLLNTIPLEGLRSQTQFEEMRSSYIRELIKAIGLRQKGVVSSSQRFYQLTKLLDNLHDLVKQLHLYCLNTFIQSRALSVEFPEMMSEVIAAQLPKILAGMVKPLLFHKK
# How it was run: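 Cell-free radioligand binding using receptor protein extracted from T47D cells, read by scintillation counting 18 hours after dosing. Loss of signal relative to DMSO baseline indicates displacement; primary screen single concentration 25 uM in duplicate, actives followed in concentration series.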
# [3] = target: Glucocorticoid receptor (Homo sapiens) (UniProt P04150); assay: NVS_NR_hGR: NovaScreen (NVS) Nuclear Receptor Binding Assay for human Glucocorticoid Receptor (GR) (AID 2283363);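 note: activity is loss of specific radioligand binding signal relative to DMSO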
# How it was run: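 Single-readout cell-free binding: radioligand plus extracted receptor, 16-hour dosing, filter radiodetection; 25 uM duplicate primary, concentration series secondary.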
# [4] = target: Estrogen receptor beta (Homo sapiens) (UniProt Q92731); assay: OT_ER_ERbERb_0480: Odyssey Thera (OT) 8-hour HEK293T Protein-Complementation Assay for Estrogen Receptor-beta/-beta Homodimer (AID 2283357);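 note: active means signal gain over DMSO baseline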
# Sequence of Estrogen receptor beta (Homo sapiens) (Q92731 whole entry, looked up, the tested form may be a part): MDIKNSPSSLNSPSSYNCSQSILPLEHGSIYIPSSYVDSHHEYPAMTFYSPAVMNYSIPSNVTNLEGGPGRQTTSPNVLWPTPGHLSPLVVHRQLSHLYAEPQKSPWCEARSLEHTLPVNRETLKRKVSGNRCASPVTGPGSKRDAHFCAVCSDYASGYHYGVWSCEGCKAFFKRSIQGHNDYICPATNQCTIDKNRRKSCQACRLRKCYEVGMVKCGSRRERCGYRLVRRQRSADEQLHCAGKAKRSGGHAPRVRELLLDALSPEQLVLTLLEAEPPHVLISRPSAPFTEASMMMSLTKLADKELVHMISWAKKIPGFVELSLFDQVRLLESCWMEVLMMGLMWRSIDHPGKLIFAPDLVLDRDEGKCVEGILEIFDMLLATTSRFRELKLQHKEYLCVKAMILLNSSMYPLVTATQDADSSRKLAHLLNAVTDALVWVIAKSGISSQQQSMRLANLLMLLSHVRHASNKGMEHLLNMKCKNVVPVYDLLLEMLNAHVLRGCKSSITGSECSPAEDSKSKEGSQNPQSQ
# How it was run: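 Fluorescence gain from complemented reporter fragments on ER-beta LBD homodimer in HEK293T was quantified against DMSO controls after 8 h treatment, fixation in 4% formaldehyde and Draq5 staining.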
# [5] = target: Androgen Receptor/SRC-1 Co-activator, AR (gene 367) (UniProt P10275); assay: OT_AR_ARSRC1_0960: Odyssey Thera (OT) 16-hour HEK293T Protein-Complementation Assay for Androgen Receptor/SRC-1 Co-activator (AID 2283353);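 note: actives raise the signal above DMSO so potency reflects increased AR and SRC-1 complex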
# Sequence of Androgen Receptor/SRC-1 Co-activator, AR (gene 367) (P10275 whole entry, looked up, the tested form may be a part): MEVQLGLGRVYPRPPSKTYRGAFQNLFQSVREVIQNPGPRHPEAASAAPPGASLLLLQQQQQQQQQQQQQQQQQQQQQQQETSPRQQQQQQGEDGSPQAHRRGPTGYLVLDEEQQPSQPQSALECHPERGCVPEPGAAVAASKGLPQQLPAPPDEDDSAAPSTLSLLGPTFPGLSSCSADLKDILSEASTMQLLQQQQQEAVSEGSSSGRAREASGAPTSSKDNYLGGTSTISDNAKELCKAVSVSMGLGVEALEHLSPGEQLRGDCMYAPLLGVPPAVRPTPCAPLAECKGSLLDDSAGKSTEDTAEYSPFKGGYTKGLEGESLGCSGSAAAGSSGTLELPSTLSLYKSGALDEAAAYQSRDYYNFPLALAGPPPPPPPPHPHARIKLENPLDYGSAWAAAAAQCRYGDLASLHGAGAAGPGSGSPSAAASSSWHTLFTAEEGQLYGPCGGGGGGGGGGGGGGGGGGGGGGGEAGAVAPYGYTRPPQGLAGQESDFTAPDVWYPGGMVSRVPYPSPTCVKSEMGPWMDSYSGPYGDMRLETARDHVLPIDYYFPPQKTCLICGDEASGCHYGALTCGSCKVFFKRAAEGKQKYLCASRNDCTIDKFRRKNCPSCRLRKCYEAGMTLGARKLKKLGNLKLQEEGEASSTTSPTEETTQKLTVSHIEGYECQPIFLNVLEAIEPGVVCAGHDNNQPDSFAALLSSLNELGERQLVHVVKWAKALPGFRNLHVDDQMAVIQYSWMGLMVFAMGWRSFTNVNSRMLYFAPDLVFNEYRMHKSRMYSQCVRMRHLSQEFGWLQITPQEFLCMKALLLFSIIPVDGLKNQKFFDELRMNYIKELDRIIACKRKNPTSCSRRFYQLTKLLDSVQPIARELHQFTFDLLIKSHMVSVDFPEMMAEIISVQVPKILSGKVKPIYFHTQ
# How it was run: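 Sixteen-hour cell assay: Venus halves fused to AR and SRC-1 in HEK293T report binding. Images at 488/635 nm give an N/C ratio in the 488 nm channel over ≥400 cells, analysed as signal increase over DMSO.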
# [6] = target: Agonist Androgen Response Element (ARE), AR (gene 367) (UniProt P10275); assay: OT_AR_ARELUC_AG_1440: Odyssey Thera (OT) 24-hour CHO-K1 Luciferase Assay for Agonist Androgen Response Element (ARE) (AID 2283379)
# Sequence of Agonist Androgen Response Element (ARE), AR (gene 367) (P10275 whole entry, looked up): as the sequence (P10275 whole entry, looked up, the tested form may be a part) above
# How it was run: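 Luminescence increase above DMSO, read after a 24 h compound treatment of CHO-K1 cells expressing an androgen response element luciferase reporter, gives the single primary endpoint; concentration-response fitting used the positive direction.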
# [7] = target: human Peroxisome Proliferator-activated Receptor alpha (PPARa), PPARA (gene 5465) (UniProt Q07869); assay: NVS_NR_hPPARa: NovaScreen (NVS) Nuclear Receptor Binding Assay for human Peroxisome Proliferator-activated Receptor alpha (PPARa) (AID 2283359);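 note: activity means loss of TR-FRET signal versus DMSO baseline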
# Sequence of human Peroxisome Proliferator-activated Receptor alpha (PPARa), PPARA (gene 5465) (Q07869 whole entry, looked up): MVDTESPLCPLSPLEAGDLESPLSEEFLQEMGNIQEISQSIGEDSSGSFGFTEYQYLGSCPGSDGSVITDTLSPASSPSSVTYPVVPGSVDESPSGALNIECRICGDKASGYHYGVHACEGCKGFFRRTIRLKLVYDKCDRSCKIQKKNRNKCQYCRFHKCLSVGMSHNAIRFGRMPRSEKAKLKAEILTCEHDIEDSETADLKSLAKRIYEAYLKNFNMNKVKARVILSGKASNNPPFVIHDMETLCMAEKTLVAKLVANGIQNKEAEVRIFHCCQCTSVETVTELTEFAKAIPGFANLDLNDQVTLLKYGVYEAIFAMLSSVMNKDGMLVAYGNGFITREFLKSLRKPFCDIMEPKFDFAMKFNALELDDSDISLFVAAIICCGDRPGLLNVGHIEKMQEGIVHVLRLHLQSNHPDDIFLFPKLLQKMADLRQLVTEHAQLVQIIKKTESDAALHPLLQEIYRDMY
# How it was run: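 One-hour incubation, cell-free extracted protein, TR-FRET binding readout; signal loss vs DMSO scored. Screen: 25 uM duplicates, confirmatory dose series for actives.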
# [8] = target: Peroxisome proliferator-activated receptor gamma (Homo sapiens) (UniProt P37231); assay: NVS_NR_hPPARg: NovaScreen (NVS) Nuclear Receptor Binding Assay for human Peroxisome Proliferator-activated Receptor gamma (PPARg) (AID 2283370)
# How it was run: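 Fluorescence polarization measures competitive binding to extracted PPARg in a cell-free format. Reading is taken at 2 h; activity is signal loss relative to DMSO. Screening at 25 uM in duplicate preceded confirmatory dose series.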
# [9] = target: Nuclear receptor subfamily 1 group I member 2 (Homo sapiens) (UniProt O75469); assay: NVS_NR_hPXR: NovaScreen (NVS) Nuclear Receptor Binding Assay for human Pregnane X Receptor (PXR) (AID 2283365);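 note: a drop in FRET signal versus DMSO baseline means the compound binds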
# Sequence of Nuclear receptor subfamily 1 group I member 2 (Homo sapiens) (O75469 whole entry, looked up): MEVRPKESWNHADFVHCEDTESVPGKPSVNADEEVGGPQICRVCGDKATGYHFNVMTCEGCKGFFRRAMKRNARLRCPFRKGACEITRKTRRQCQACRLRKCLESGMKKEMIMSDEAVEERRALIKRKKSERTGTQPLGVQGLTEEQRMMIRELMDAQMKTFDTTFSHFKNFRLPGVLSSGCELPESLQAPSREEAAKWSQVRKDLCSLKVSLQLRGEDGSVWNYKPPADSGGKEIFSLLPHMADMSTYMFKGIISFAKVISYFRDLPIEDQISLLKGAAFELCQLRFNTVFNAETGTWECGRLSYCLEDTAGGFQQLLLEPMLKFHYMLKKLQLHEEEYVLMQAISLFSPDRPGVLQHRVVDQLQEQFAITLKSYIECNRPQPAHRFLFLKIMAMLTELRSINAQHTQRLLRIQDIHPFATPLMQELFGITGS
# How it was run: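 Binding was measured by time-resolved fluorescence resonance energy transfer after a 2 h exposure of extracted human PXR protein without cells. Compounds were first tested at 25 uM in duplicate, with concentration series for actives; DMSO defined baseline.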
# [10] = target: Androgen Receptor/SRC-1 Co-activator, AR (gene 367) (UniProt P10275); assay: OT_AR_ARSRC1_0480: Odyssey Thera (OT) 8-hour HEK293T Protein-Complementation Assay for Androgen Receptor/SRC-1 Co-activator (AID 2283354);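 note: hits raise the complementation signal above DMSO so AC50 marks enhancers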
# How it was run: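 After 8 h dosing, stably expressing HEK293T cells with split-Venus AR/SRC-1 fusions were imaged (488, 635nm). The 488nm N/C ratio per image gave the endpoint, analysed in the positive direction against DMSO.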
# [11] = target: human Thyroid Receptor Alpha (TRa), THRA (gene 7067) (UniProt P10827); assay: NVS_NR_hTRa_Antagonist: NovaScreen (NVS) Nuclear Receptor Binding Assay for human Thyroid Receptor Alpha Antagonism (TRa) (AID 2283362)
# Sequence of human Thyroid Receptor Alpha (TRa), THRA (gene 7067) (P10827 whole entry, looked up): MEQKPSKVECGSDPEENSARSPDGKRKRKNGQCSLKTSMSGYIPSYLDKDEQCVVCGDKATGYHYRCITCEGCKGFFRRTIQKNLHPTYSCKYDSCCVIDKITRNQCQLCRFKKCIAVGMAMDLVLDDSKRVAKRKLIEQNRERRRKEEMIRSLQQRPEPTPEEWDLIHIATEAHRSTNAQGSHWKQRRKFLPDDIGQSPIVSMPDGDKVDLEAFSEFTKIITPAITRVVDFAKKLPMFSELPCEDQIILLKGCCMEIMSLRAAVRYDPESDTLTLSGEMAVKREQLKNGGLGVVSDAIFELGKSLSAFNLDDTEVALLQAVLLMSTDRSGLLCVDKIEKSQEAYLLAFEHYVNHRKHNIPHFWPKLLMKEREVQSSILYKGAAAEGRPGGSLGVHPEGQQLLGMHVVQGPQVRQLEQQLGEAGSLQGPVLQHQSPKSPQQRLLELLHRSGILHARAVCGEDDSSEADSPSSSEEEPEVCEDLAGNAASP
# How it was run: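 Chemicals were first screened in duplicate at 25 uM, then actives were retested in concentration series. Binding to the extracted receptor was measured 1 h after dosing by AlphaLISA chemiluminescence, with decreased signal versus DMSO scored as activity.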
compound,measurement,setting,value
C#C[C@]1(O)CC[C@H]2[C@@H]3CCC4=Cc5oncc5C[C@]4(C)[C@H]3CC[C@@]21C,outcome,[1],inactive
same,AC50,[2],41.5 µM (active)
same,AC50,[3],0.319 µM (active)
C=CC[N+](C)(C)CC=C,outcome,[4],inactive
C[Si](O[Si](C)(C)C)O[Si](C)(C)C,outcome,[5],inactive
same,outcome,[4],inactive
same,outcome,[6],inactive
O=C(O)CCCCCCCC(=O)O,outcome,[4],inactive
CCCCCCCCCCCCCCCC(=O)O,outcome,[4],inactive
same,outcome,[7],inactive
same,outcome,[8],inactive
CC(C)(C#N)c1cc(Cn2cncn2)cc(C(C)(C)C#N)c1,outcome,[4],inactive
same,outcome,[9],inactive
CCN(CC)c1ccc(C(=C2C=CC(=[N+](CC)CC)C=C2)c2ccc(S(=O)(=O)O)cc2S(=O)(=O)[O-])cc1,outcome,[5],inactive
same,outcome,[10],inactive
same,outcome,[4],inactive
same,AC50,[11],8.03 µM (active)
same,outcome,[6],inactive
O=c1cc(-c2ccccc2)oc2cc(O)cc(O)c12,outcome,[5],inactive
same,outcome,[10],inactive
same,AC50,[4],7.09 µM (active)
same,outcome,[9],inactive
same,outcome,[6],inactive
COc1c(Cl)c(Cl)c(Cl)c(Cl)c1Cl,AC50,[4],41.8 µM (active)
same,outcome,[9],inactive
CCCCCCCCCCCCCCCCCC(=O)OCC(CC)CCCC (centres undefined),outcome,[4],inactive
c1ccc2[nH]ccc2c1,outcome,[5],inactive
same,outcome,[10],inactive
same,outcome,[4],inactive
same,outcome,[11],inactive
same,outcome,[9],inactive
same,outcome,[6],inactive
Cc1ccc(C(C)C)cc1O,AC50,[4],63.6 µM (active)
COc1ccc(O)cc1,outcome,[5],inactive
same,outcome,[4],inactive
same,outcome,[11],inactive
same,outcome,[6],inactive
COc1cc(C(C)(C)C)c(O)c(C(C)(C)C)c1,outcome,[7],inactive
CN(CCOc1ccc(CC2SC(=O)NC2=O)cc1)c1ccccn1 (centres undefined),outcome,[2],inactive
